Measurements: PubChem BioAssay (NCATS)
Results filed as inconclusive are left out. Entries that show only a call come without a potency. A number with no mark means an inactive call. The source made the active and inactive calls. The call rests on the fitted dose curve; in most records, active means well fitted curve in the direction sought with a large enough effect; inconclusive means small, poorly fitted or top-dose-only effect, or another doubt; inactive means no such curve, though single readings can be large; an effect the other way counts as inactive or inconclusive.

Tests used:
PA-1 = experiment: Primary qHTS to identify gynecologic anti-cancer compounds using libraries of approved drugs and bioactive compounds (AID 1345084); conditions: Gynecologic cancer cell panel viability, ATPlite luminescence, 48 h; series mostly up to 57.5 µM; further: nearly all actives have a fitted effect of over 55% in size
Procedure, shortened: (§1)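 Measured: luminescence after ATPlite addition (15 min, RT). Exposure: 48 h, 37 C, 5% CO2.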

SKOV3 = experiment: as above; conditions: Gynecologic cancer cell panel viability, ATPlite luminescence, 48 h; series mostly up to 57.5 µM
Procedure, shortened: as §1

Tov-21-G = experiment: as above; conditions: Gynecologic cancer cell panel viability, ATPlite luminescence, 48 h; series mostly up to 57.5 µM
Procedure, shortened: as §1

Tov112D = experiment: as above; conditions: Gynecologic cancer cell panel viability, ATPlite luminescence, 48 h; series mostly up to 57.5 µM
Procedure, shortened: as §1

[1] = Drug repurposing screens with cells derived from glioblastoma tumor samples (AID 1345199); conditions: GBM patient neurospheres viability, ATP luminescence, 48 h; further: nearly all actives have a fitted effect of over 40% in size
Procedure, shortened: (§2)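 Primary testing used CD133+ neurospheres from four GBM patients, seven concentrations, 48 h exposure and ATP-based viability; confirmation added three slower-growing patient lines.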

astro = experiment: as above; conditions: viability, ATP luminescence, 48 h; series mostly up to 45.9 µM
Procedure, shortened: as §2

[2] = at 45.9 µM (top of the series), tumour line B
[3] = at 46.1 µM (top of the series), tumour line C
[4] = at 45.9 µM (top of the series), tumour line D
[5] = at 46 µM (top of the series), tumour line A
Potency means the concentration at half of the fitted maximal effect.

SMILES | Potency (PA-1) | Potency (SKOV3) | Potency (Tov-21-G) | Potency (Tov112D) | activity, negative = cell killing [1, 2] [%] | activity, negative = cell killing [1, 3] [%] | activity, negative = cell killing [1, 4] [%] | activity, negative = cell killing [1, 5] [%] | Potency ([1]; tumour line A) | Potency ([1]; tumour line D) | Potency ([1]; tumour line B) | Potency (astro)
O=C(O)c1ccc(-n2nc(-c3ccccc3O)nc2-c2ccccc2O)cc1 | 8.91 µM (active) | inactive | – | – | – | – | – | – | – | – | – | –
O=c1oc2c(O)c(O)cc3c(=O)oc4c(O)c(O)cc1c4c23 | inactive | inactive | inactive | inactive | -21.4 | -1.64 | – | – | – | – | – | –
Cc1nnc(C(=O)NC(C)(C)c2nc(C(=O)NCc3ccc(F)cc3)c(O)c(=O)n2C)o1 | inactive | inactive | inactive | inactive | 5.76 | 13.1 | -4.7 | -16.1 | – | – | – | –
CCOC(=O)[C@H](CCc1ccccc1)N[C@H]1CS[C@H](c2cccs2)CN(CC(=O)O)C1=O | inactive | inactive | inactive | inactive | -5.27 | -21.6 | -7.87 | -16.7 | – | – | – | –
O=S(=O)(O)CCS | inactive | inactive | inactive | inactive | -4.82 | -18 | -6.41 | -21.8 | – | – | – | –
CC(C)C[C@H](NC(=O)[C@H](CCc1ccccc1)NC(=O)CN1CCOCC1)C(=O)N[C@@H](Cc1ccccc1)C(=O)N[C@@H](CC(C)C)C(=O)[C@@]1(C)CO1 | 0.0891 µM (active) | 0.251 µM (active) | 0.251 µM (active) | 0.708 µM (active) | – | – | – | – | – | – | – | –
CC(C(=O)O)c1ccc2c(c1)CC(=O)c1ccccc1S2 (stereo unspecified) | inactive | inactive | inactive | inactive | -3.56 | 5.54 | -21.1 | -9.77 | – | – | – | –
CCN[C@H]1C[C@H](C)S(=O)(=O)c2sc(S(N)(=O)=O)cc21 | inactive | inactive | inactive | inactive | -1.09 | -27 | 3.44 | – | – | – | – | –
CC(C)C1CCC(C(=O)N[C@H](Cc2ccccc2)C(=O)O)CC1 (stereo partly specified) | inactive | inactive | inactive | inactive | -7.58 | -13.4 | 5.65 | -15.4 | – | – | – | –
CN(C)CCc1c[nH]c2ccc(CS(=O)(=O)N3CCCC3)cc12 | inactive | inactive | inactive | inactive | -15.8 | -0.0757 | -5.89 | -32.2 | – | – | – | –
CC(C)OC(=O)C(C(=O)OC(C)C)=C1SC=CS1 | inactive | 25.1 µM (active) | inactive | inactive | – | -18.3 | – | – | 11.2 µM (active) | – | – | –
CN1CCN(c2c(F)cc3c(=O)c(C(=O)O)cn(CCF)c3c2F)CC1 | inactive | inactive | inactive | inactive | -2.67 | -9.27 | -2.82 | -15.5 | – | – | – | –
CN(Cc1cc(Br)cc(Br)c1N)C1CCCCC1 | inactive | inactive | inactive | inactive | -30.4 | -4.61 | – | – | 5.62 µM (active) | – | – | –
COc1cccc(N(C)C(=S)Oc2ccc3c(c2)CCCC3)n1 | inactive | inactive | inactive | inactive | – | -18.5 | – | – | 12.6 µM (active) | 17.8 µM (active) | – | –
CC(C)Cn1cnc2c(N)nc3ccccc3c21 | inactive | inactive | inactive | inactive | -23.5 | – | – | – | – | – | – | –
CNCC[C@H](Oc1cccc2ccccc12)c1cccs1 | – | – | – | – | – | – | – | – | 3.55 µM (active) | 17.8 µM (active) | 28.2 µM (active) | –
CCN(C)C(=O)Oc1cccc([C@H](C)N(C)C)c1 | – | – | – | – | – | – | – | – | 20 µM (active) | – | – | –
CCC(=O)O[C@]1(C(=O)CCl)[C@@H](C)C[C@H]2[C@@H]3CCC4=CC(=O)C=C[C@]4(C)[C@@]3(F)[C@@H](O)C[C@@]21C | inactive | – | inactive | inactive | -2.08 | 10.1 | 0.817 | – | – | – | – | –
COc1ccc(-c2ccc3cc(C(=O)O)ccc3c2)cc1C12CC3CC(CC(C3)C1)C2 | inactive | inactive | inactive | inactive | – | – | – | – | – | – | – | inactive
CC(C)(C#N)c1cc(Cn2cncn2)cc(C(C)(C)C#N)c1 | inactive | inactive | inactive | – | -13.4 | -3.92 | -8.79 | – | – | – | – | –
COc1ccc(C(=O)CC(=O)c2ccc(C(C)(C)C)cc2)cc1 | inactive | inactive | inactive | inactive | – | 3.24 | -26.5 | – | – | – | – | inactive
CC(N)C12CC3CC(CC(C3)C1)C2 (stereo unspecified) | inactive | inactive | inactive | inactive | -2.45 | 5.06 | -5.43 | – | – | – | – | inactive
